Mdm2 MdmX PPI = human Mdm2/MdmX binding inhibition. O15151+Q00987. SaOS-2 split-luciferase Mdm2/MdmX complementation, luminescence. inhibition, % at 8 µM. 330,000 compounds, 3% hits;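 active = inhibition of at least 50% at 8 µM in the primary screen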
Target sequence (O15151 whole entry, looked up): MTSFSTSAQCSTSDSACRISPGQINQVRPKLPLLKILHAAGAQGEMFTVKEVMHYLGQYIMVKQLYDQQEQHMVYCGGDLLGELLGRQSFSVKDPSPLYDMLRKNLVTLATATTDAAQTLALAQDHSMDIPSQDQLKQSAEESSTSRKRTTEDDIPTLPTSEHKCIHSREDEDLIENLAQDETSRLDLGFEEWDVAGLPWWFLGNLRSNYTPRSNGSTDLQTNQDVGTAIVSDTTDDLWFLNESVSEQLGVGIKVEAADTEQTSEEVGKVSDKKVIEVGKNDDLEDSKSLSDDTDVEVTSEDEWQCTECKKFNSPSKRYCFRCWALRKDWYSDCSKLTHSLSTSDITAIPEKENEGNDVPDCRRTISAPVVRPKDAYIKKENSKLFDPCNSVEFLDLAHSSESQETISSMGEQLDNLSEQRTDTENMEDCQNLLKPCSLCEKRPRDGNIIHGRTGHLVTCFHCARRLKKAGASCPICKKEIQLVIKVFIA
Target sequence (Q00987 whole entry, looked up): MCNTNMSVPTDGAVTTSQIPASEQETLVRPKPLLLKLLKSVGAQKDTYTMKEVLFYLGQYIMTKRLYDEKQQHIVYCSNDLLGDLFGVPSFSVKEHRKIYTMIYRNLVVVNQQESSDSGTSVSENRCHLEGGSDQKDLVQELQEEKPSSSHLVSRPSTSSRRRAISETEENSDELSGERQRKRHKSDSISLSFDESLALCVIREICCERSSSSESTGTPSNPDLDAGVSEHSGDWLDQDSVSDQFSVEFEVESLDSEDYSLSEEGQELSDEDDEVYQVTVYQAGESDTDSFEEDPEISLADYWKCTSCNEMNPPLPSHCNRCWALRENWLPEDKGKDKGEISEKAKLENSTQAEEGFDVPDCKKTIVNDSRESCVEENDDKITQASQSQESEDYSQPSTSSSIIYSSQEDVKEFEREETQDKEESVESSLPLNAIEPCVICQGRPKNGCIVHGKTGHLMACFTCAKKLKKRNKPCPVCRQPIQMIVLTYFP
Beta cell apopt = blocks beta cell apoptosis | INS-1E cytokine-induced death, ATP luminescence, 48 h; percent of positive-control rescue, neutral wells zero | protection from apoptosis, % (test concentration not listed) | 300,000 compounds, 0.8% hits | AID 435005;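 active = Every replicate reaches about 75%, or at least half do and their mean reaches it too, limit read from the data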;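 note: higher means more ATP so stronger rescue from cytokine killing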
Bfl-1 A1 inh = inhibitors of the anti-apoptotic protein A1, read as caspase activation; MEF A1-2A-BIM cells, Caspase-Glo 3/7 luminescence, 3 h; percent of clofoctol response, vehicle zero; caspase activation, % (no concentration beside the values); 330,000 compounds, 0.066% hits;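 active = over half of replicate activation scores above 10%, or exactly half above 10 with the replicate mean above 10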
697 NFkB inh = inhibitors of the PMA/ionomycin-induced NF-kB reporter in 697 B cells. 697 B-cell NF-kB luciferase reporter, 16 h. inhibition, % at 4 µM. 330,000 compounds, 0.33% hits. AID 435022; in the data active = inhibition above about 35%
NTR1 ag = NTR1 (human) agonism | P30989 | NTR1-U2OS beta-arrestin-GFP spot imaging, agonist mode | activation, % at 20 µM | 330,000 compounds, 0.17% hits | AID 493036;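 active = activation at or above 40% of the spot to cytoplasm intensity ratio, with at least 20 cells analyzed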
Jurkat NFkB inh = inhibitors of the PMA/ionomycin-induced NF-kB reporter in Jurkat cells; PMA/ionomycin-induced NF-kB luciferase reporter, luminescence; AID 435003; 330,000 compounds, 0.53% hits; inhibition, % at 4 µM; in the data active = inhibition above about 50%
Mdm2 MdmX conf = human Mdm2/MdmX binding inhibition, confirmed; shares compounds with Mdm2 MdmX PPI; AID 489028; luminescent assay; inhibition, % at 8 µM; 10,000 compounds, 55% hits; in the data active = inhibition above about 40%
Full FLuc ctr = inhibits full-length luciferase, flagging false Mdm2/MdmX hits | shares compounds with Mdm2 MdmX PPI | SaOS-2 full-length luciferase counterscreen, luminescence | inhibition, % at 8 µM | 6,200 compounds, 77% hits | AID 504607;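 active = mean inhibition at 8 µM reaching about 37%, which flags the compound as non-specific, limit read from the data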;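 note: p53-null SaOS-2 cells with luciferase driven by a doxycycline-inducible promoter; compound on cells about two nights before reading with doxycycline added after day one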
Large screens that a line does not name were inactive (follow-up assays come after a bar, where shown); ! = repeats disagree. Most compounds without a hit are left out; they make up all but 3.8% or so of the library.

COC(=O)[C@]1(Cc2ccccc2)N[C@H](c2ccc(-c3cccc(Cl)c3)cc2)[C@@H]2C(=O)N(C)C(=O)[C@@H]21	Mdm2 MdmX PPI 55 | Mdm2 MdmX conf inactive | Full FLuc ctr 74
CC(=O)c1ccc(Sc2nnnn2-c2ccccc2)c([N+](=O)[O-])c1	Mdm2 MdmX PPI 84.9 | Mdm2 MdmX conf 58.2 | Full FLuc ctr inactive
CCCCN(CC)C(=O)Cn1ncc2c3ccccc3n(CCC)c2c1=O	none
CC(C)N(C(=O)[C@H]1CC(CC(=O)NCc2cccc(C(F)(F)F)c2)C(=O)N2CCc3c([nH]c4ccccc34)[C@]12C)C(C)C (some centres undefined)	Mdm2 MdmX PPI 64 | Mdm2 MdmX conf inactive
Clc1ccc(-n2ncc3c(N4CCCC4)ncnc32)cc1	Mdm2 MdmX PPI 50.9 | Mdm2 MdmX conf 65.8 | Full FLuc ctr 168.3
CCCCNC(=O)c1sc(=S)n2c1[nH]c(=O)c1ccccc12	none
COc1cccc(/C=N/n2c(N)c(S(=O)(=O)c3cccs3)c3nc4ccccc4nc32)c1OC	Mdm2 MdmX PPI 82.7 | Mdm2 MdmX conf inactive
NC(=O)CC(NC(=O)Cc1ccc(Br)cc1)c1ccc(N2CCC(Cc3ccccc3)CC2)c([N+](=O)[O-])c1 (centres undefined)	Mdm2 MdmX PPI 71 | Mdm2 MdmX conf 55 | Full FLuc ctr 48
CNC(=S)N/N=C1\C(=O)c2cccc3cccc1c23	Mdm2 MdmX PPI 87 | Mdm2 MdmX conf inactive
C[C@H](CO)N1C[C@H](C)[C@@H](CN(C)C(=O)NC2CCCCC2)Oc2c(NS(=O)(=O)c3cccs3)cccc2C1=O	Bfl-1 A1 inh inconclusive
COc1ccc2sc(N(CCCN(C)C)C(=O)c3ccc(S(=O)(=O)N4CCc5ccccc5C4)cc3)nc2c1	Mdm2 MdmX PPI 100.2, Bfl-1 A1 inh 28.3 (no result: Beta cell apopt) | Mdm2 MdmX conf 99.1 | Full FLuc ctr 54.7
FC(F)(F)c1nc2ccccc2n2c(-c3ccc(Cl)cc3)nnc12	Mdm2 MdmX PPI 95.8, Beta cell apopt 100.6 | Mdm2 MdmX conf 96.3 | Full FLuc ctr 41.0
C/C(CC(=O)Nc1cc(C)ccn1)=N\NC(=O)c1cccc(C)c1O	Mdm2 MdmX PPI 66 | Mdm2 MdmX conf 46 | Full FLuc ctr 121
CCOC(=O)C1=C(CCl)NC(=O)NC1c1ccc2c(c1)OCO2 (centres undefined)	Mdm2 MdmX PPI 58.8 | Mdm2 MdmX conf inactive
CCS(=O)(=O)c1nnnn1-c1ccccc1S(C)(=O)=O	Mdm2 MdmX PPI 60 | Mdm2 MdmX conf 63 | Full FLuc ctr inactive
COc1cccc(-c2sc3ccc(OC)cc3c2-c2ccc(OCCN(C)C)cc2)c1	Mdm2 MdmX PPI 99 | Mdm2 MdmX conf inactive
C[C@H]1CN([C@@H](C)CO)C(=O)c2cccc(NC(=O)Nc3ccc(C(F)(F)F)cc3)c2O[C@@H]1CN(C)Cc1ccc(Cl)c(Cl)c1	Mdm2 MdmX PPI 72 | Mdm2 MdmX conf 49 | Full FLuc ctr 75
COCCn1c(=NC(=O)c2ccc(S(=O)(=O)N3CCc4ccccc4C3)cc2)sc2cc(OC)ccc21	Mdm2 MdmX PPI 69.4 | Mdm2 MdmX conf inactive
O=C1C=C(c2ccc3ncccc3c2)C[C@@H](c2ccc(Cl)cc2)C1	Mdm2 MdmX PPI 54 | Mdm2 MdmX conf 46 | Full FLuc ctr 83
COc1ccc(-c2cc(C(=O)Nc3ccc4c(c3)OCO4)no2)cc1OC	none
O=C(NNC(=O)c1ccccc1[N+](=O)[O-])c1csc(N2CCOCC2)n1	none
CC(=O)c1c(C)[nH]c(C(=O)OCc2csc(CC(=O)Nc3ccccc3C)n2)c1C	Mdm2 MdmX PPI 50.9 | Mdm2 MdmX conf inactive
CCN(CC)C(=O)[C@H]1CC(CC(=O)NCC23CC4CC(CC(C4)C2)C3)C(=O)N2CCc3c([nH]c4ccc(OC)cc34)[C@]12C (some centres undefined)	Mdm2 MdmX PPI 64 (no result: Beta cell apopt, Bfl-1 A1 inh, Jurkat NFkB inh) | Mdm2 MdmX conf inactive
CC(=O)C1=C(C)Nc2ncnn2C1c1ccc(Br)cc1 (centres undefined)	none
CCCCc1ccc(NC(=O)CSc2nc(=O)n(CCN(C)C)c3c2CCC3)cc1	none (no result: Beta cell apopt)
COc1ccc(CN(CC(=O)NCc2ccco2)C(=O)CNS(=O)(=O)c2ccc(C)cc2)cc1	none
COC(=O)c1cc(S(=O)(=O)N(Cc2ccccc2)C(C)(C)C)c[nH]1	none
O=C(CCl)N(C1CCCC1)C1CCS(=O)(=O)C1 (centres undefined)	Mdm2 MdmX PPI 87.1 | Mdm2 MdmX conf 72.3 | Full FLuc ctr 54.9
CC(=O)Nc1ccc(NC(=O)C(C)OC(=O)C2(c3ccccc3F)CCCC2)cc1 (centres undefined)	none
Cc1cc(Sc2nnc(/N=C/N(C)C)s2)c2ccccc2n1	none (no result: Beta cell apopt)
COc1cc(OC)cc(C(=O)NC(=S)Nc2nc(-c3cc4ccccc4o3)cs2)c1	Mdm2 MdmX PPI 65 | Mdm2 MdmX conf inactive
COc1cccc2sc3cc(C#CC4(O)CCCCC4)ccc3c(=O)c12	none
COc1cc(OC)cc(C(=O)Nc2nc(-c3ccccc3)c(-c3ccccc3)o2)c1	Mdm2 MdmX PPI 56.0 | Mdm2 MdmX conf inactive
CCOc1ccc(S(=O)(=O)c2c(C(=O)c3ccc(C)cc3)cnc3cc4c(cc23)OCCO4)cc1	none
CCOn1c(-n2nc(C)cc2C)nc2ccccc2c1=O	none
Cc1cccc(NC(=S)N=Nc2c(O)n(CN3CCOCC3)c3ccccc23)c1C	none
Cc1cccc(/C(N)=N/OC(=O)c2cccc3ccccc23)c1	Mdm2 MdmX PPI 100 | Mdm2 MdmX conf 78 | Full FLuc ctr 108
COc1ccc(NC(=O)CN(C)C(=O)CCc2ccccc2)cc1	none
COc1ccc(CNC(=S)Nc2ccc3nc(N4CCN(C)CC4)cc(C)c3c2)cc1	none
OC(Cn1cnnc1)c1ccccc1 (centres undefined)	none
CC(C)(C)S(=O)(=O)c1nc2ccccc2s1	none
O=C(Cc1ccsc1)NNC(=O)c1ccc(F)cc1	none
Cc1ccc2nc(/C(C#N)=C/c3cn[nH]c3-c3ccc(F)cc3)[nH]c2c1	Mdm2 MdmX PPI 65.6 | Mdm2 MdmX conf 57.1 | Full FLuc ctr 47.8
CCN(c1ccccc1)S(=O)(=O)c1ccc(Cl)c(NC(=O)CSc2ncn[nH]2)c1	none
COc1ccc(CC2NCCC3=CC(=O)CCC32)cc1O (centres undefined)	none
COc1ccc(NC(=O)c2cc3c(=O)n(C)c4ccccc4c3n2C)cc1OC	Mdm2 MdmX PPI 59 | Mdm2 MdmX conf inactive
CCCn1nc([N+](=O)[O-])c(C(C#N)c2nc3ccccc3s2)c(Cl)c1=O (centres undefined)	Mdm2 MdmX PPI 80.3 | Mdm2 MdmX conf 73.8 | Full FLuc ctr 56.8

Source: PubChem BioAssay
